Data taken from article PMC7862700, “An all-to-all approach to the identification of sequence-specific readers for epigenetic DNA modifications on cytosine”.

Experiments:
Experiment in all cases: DAPPL (digital affinity profiling via proximity ligation, sequencing); 10 mM Tris-HCl pH 7.5, 50 mM NaCl, 1 mM DTT, 4% glycerol, room temperature, 30 min; GST-TFs on glutathione beads, 16-mer random dsDNA library, 0.1% formaldehyde crosslink after washing; high values mean tight binding
Conditions in all cases: protein: recombinant; tags: N-terminal GST; dsDNA, one strand shown
FLI1 = biological target: T1, FLI1 (Homo sapiens, UniProt Q01543 1-452)
T1 sequence: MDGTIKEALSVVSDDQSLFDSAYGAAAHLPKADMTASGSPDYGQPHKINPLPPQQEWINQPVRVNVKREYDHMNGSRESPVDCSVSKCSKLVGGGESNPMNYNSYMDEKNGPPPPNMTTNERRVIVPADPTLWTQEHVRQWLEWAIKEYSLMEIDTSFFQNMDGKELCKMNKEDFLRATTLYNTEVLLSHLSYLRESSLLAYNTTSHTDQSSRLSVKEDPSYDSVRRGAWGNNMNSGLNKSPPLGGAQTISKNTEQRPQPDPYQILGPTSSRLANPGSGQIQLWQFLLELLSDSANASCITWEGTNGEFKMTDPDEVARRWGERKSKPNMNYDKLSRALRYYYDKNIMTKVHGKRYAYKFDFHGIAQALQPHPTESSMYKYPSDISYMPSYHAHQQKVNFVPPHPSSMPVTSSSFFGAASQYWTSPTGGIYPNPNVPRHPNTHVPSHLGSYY
Outline: (§1)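 The binding signal reported is, for every hexamer, its read frequency for a factor over its read frequency for the tag-only sample. Reads came from pools of yeast-expressed, GST-fused human transcription factors on glutathione beads, barcoded with DNA and mixed with that sample, which were incubated with 200 nmole of a random double-stranded 16-mer DNA library in Tris/NaCl/DTT/glycerol buffer at room temperature for 30 min. After washing, the pools were crosslinked with 0.1% formaldehyde, proximity-ligated with BsaI/T4 ligase for 1 h at 37 °C, PCR-amplified and sequenced on an Illumina NextSeq500.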

ELK1 = biological target: T2, ELK1 (Homo sapiens, UniProt P19419 1-428)
T2 sequence: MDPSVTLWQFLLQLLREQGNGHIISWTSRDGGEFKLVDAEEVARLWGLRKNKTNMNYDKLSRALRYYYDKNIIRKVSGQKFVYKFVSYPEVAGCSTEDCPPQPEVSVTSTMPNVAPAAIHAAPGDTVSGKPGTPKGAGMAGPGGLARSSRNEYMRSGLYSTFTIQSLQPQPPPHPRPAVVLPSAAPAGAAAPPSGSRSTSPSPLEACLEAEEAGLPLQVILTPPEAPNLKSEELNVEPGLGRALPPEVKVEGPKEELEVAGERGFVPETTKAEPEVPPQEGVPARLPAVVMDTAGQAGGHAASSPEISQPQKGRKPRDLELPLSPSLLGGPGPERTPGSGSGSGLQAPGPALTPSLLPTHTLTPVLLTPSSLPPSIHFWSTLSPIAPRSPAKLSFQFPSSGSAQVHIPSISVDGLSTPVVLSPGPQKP
Outline: as §1

GABPA = biological target: T3, GABPA (Homo sapiens, UniProt Q06546 1-454)
T3 sequence: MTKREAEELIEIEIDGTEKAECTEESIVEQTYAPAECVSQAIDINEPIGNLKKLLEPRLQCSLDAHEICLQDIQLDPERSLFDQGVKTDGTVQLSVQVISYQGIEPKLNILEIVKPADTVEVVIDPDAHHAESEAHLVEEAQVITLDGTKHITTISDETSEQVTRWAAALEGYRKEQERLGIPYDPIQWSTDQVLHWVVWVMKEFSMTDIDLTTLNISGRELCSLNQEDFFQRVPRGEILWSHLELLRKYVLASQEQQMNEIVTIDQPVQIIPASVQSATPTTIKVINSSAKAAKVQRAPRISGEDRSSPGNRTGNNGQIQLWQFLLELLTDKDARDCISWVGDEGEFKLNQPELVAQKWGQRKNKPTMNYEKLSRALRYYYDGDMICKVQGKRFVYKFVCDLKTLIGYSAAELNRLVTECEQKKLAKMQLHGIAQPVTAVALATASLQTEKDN
Outline: as §1

ERG = biological target: T4, ERG (Homo sapiens, UniProt P11308 1-479)
T4 sequence: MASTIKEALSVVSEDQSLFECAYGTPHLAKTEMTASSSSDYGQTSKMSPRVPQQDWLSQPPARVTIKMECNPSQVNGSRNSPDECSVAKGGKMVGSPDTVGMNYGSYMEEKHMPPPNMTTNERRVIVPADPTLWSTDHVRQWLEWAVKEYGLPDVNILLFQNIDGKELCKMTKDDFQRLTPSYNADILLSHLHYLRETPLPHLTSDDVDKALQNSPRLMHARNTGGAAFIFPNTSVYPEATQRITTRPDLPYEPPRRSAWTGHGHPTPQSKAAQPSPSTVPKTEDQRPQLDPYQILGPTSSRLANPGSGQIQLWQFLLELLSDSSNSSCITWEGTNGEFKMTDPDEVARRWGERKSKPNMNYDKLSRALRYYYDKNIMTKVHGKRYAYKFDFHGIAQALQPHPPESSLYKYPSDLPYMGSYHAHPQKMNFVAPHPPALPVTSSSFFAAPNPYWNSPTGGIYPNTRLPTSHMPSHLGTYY
Outline: as §1

ELF1 = ELF1 (Homo sapiens, UniProt P32519 1-619)
ELF1, sequence (P32519 whole entry): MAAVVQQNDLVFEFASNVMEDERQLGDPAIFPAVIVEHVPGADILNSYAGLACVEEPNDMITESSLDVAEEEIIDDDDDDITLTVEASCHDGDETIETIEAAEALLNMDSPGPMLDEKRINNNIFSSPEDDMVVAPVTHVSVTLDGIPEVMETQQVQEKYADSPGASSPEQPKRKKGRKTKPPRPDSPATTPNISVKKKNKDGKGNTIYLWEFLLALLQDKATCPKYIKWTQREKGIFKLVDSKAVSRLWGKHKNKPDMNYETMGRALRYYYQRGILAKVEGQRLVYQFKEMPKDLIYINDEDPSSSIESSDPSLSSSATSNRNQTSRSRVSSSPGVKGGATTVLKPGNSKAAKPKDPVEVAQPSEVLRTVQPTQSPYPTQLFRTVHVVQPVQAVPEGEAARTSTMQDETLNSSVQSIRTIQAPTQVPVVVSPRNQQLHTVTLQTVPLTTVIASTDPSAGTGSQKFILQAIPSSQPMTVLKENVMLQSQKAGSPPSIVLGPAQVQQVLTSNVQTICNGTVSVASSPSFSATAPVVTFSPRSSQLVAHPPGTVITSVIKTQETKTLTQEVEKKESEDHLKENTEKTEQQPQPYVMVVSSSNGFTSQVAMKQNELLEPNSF
Outline: as §1

EHF = biological target: T5, EHF (Homo sapiens, UniProt Q9NZC4 1-300)
T5 sequence: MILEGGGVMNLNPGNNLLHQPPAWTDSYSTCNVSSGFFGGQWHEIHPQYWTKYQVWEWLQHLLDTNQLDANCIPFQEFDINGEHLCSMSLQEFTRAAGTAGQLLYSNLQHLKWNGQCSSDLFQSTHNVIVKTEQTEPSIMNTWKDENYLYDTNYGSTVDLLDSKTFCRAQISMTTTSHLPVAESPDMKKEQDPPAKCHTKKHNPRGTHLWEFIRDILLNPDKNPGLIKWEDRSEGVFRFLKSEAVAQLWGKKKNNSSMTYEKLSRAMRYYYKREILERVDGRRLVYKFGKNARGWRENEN
Outline: as §1

SPI1 = SPI1 (Homo sapiens, UniProt P17947 1-270)
Outline: as §1

ELK3 = biological target: T6, ELK3 (Homo sapiens, UniProt P41970 1-407)
T6 sequence: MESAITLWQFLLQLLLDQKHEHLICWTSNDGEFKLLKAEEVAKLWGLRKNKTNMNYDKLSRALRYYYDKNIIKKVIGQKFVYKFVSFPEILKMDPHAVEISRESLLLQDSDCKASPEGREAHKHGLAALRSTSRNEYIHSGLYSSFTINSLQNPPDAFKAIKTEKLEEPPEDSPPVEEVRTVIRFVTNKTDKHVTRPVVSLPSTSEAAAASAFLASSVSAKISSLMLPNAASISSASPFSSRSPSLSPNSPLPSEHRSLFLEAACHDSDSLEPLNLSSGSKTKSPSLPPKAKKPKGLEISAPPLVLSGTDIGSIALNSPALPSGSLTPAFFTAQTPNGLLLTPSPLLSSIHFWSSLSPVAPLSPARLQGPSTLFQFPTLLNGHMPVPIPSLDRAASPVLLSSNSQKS
Outline: as §1

FEV = biological target: T7, FEV (Homo sapiens, UniProt Q99581 1-238)
T7 sequence: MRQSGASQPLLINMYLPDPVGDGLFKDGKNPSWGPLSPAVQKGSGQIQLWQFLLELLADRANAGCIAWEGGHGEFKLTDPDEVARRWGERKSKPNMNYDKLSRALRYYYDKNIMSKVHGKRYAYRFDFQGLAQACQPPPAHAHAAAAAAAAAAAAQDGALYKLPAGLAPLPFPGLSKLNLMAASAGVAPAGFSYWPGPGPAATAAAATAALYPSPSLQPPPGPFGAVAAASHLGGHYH
Outline: as §1

ETV5 = ETV5 (Homo sapiens, UniProt P41161 1-510)
ETV5, sequence (P41161 whole entry): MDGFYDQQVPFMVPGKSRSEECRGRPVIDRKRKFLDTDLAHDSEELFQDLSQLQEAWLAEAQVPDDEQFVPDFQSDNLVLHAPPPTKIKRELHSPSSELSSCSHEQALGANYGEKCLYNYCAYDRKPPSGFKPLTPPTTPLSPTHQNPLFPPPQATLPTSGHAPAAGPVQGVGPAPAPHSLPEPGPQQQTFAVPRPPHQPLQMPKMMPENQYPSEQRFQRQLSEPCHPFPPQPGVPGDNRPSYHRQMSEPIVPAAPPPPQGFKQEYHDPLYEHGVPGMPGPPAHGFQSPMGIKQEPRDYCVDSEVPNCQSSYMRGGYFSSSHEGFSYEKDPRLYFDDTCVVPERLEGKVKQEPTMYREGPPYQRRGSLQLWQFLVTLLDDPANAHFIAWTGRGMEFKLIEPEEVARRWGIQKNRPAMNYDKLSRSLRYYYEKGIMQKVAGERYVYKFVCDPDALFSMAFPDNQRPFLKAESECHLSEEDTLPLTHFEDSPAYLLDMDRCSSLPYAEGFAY
Outline: as §1

SPIC = biological target: T8, SPIC (Homo sapiens, UniProt Q8N5J4 1-248)
T8 sequence: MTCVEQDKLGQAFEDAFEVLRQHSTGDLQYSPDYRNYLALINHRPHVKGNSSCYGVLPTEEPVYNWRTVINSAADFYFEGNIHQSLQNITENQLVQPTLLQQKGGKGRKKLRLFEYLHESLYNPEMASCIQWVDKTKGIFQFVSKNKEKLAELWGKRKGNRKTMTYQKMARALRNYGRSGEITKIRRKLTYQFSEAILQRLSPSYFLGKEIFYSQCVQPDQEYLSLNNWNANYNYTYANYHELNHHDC
Outline: as §1

ELF4 = ELF4 (Homo sapiens, UniProt Q99607 1-663)
ELF4, sequence (Q99607 whole entry): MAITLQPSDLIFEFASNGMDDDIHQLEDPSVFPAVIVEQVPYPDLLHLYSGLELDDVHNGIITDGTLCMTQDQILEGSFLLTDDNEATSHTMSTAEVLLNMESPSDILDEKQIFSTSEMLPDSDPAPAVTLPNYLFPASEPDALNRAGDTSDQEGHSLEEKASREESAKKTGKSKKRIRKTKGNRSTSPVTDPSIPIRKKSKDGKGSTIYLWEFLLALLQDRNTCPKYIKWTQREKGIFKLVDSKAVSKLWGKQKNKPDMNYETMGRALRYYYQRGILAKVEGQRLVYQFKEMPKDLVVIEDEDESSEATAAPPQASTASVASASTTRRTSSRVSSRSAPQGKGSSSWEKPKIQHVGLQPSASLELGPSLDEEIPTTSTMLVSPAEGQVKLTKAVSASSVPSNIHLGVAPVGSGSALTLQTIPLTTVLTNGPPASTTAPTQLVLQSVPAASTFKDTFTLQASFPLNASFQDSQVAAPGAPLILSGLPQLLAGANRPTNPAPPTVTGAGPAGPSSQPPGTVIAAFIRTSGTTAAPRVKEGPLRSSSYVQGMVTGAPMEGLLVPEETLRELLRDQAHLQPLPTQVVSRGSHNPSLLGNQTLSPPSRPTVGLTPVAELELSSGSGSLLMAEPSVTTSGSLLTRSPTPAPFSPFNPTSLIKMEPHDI
Outline: as §1

ETV1 = ETV1 (Homo sapiens, UniProt P50549 1-477)
ETV1, sequence (P50549 whole entry): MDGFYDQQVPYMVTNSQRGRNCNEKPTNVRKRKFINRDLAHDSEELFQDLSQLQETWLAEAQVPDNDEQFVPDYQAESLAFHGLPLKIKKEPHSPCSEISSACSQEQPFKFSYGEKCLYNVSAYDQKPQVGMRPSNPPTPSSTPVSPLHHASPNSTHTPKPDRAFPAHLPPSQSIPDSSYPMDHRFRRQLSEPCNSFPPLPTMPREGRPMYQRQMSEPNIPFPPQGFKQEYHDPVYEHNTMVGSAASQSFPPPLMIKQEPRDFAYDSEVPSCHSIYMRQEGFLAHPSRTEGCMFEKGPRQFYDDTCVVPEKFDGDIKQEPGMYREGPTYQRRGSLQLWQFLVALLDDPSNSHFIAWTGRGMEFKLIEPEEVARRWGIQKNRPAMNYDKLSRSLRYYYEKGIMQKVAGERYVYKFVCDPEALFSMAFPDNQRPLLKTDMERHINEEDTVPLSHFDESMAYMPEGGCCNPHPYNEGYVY
Outline: as §1

ERF = biological target: T9, ERF (Homo sapiens, UniProt P50548 1-548)
T9 sequence: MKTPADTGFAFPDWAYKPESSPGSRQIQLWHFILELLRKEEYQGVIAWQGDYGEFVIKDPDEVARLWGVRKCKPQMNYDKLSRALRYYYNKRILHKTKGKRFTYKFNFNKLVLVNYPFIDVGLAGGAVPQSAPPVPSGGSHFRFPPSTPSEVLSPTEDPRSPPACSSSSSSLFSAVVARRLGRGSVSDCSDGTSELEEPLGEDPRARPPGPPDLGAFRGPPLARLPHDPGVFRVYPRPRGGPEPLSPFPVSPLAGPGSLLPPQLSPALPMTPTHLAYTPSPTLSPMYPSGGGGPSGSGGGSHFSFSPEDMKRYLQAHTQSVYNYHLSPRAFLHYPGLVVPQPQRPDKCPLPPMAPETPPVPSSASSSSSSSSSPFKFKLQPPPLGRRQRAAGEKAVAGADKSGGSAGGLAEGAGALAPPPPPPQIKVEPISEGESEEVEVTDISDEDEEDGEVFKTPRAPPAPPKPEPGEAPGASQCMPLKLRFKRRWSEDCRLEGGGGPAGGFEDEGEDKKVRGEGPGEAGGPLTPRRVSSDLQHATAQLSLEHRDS
Outline: as §1

ETV3L = biological target: T10, ETV3L (Homo sapiens, UniProt Q6ZN32 1-361)
T10 sequence: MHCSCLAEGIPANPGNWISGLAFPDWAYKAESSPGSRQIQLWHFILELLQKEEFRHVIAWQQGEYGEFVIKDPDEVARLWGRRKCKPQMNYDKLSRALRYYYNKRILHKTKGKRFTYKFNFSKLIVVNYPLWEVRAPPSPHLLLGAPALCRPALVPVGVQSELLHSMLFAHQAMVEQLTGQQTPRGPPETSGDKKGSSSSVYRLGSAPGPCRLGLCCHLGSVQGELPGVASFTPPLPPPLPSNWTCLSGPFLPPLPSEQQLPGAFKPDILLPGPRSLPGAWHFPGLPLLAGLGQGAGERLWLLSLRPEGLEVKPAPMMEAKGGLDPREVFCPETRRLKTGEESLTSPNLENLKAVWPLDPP
Outline: as §1

ETS2 = biological target: T11, ETS2 (Homo sapiens, UniProt P15036 1-469)
T11 sequence: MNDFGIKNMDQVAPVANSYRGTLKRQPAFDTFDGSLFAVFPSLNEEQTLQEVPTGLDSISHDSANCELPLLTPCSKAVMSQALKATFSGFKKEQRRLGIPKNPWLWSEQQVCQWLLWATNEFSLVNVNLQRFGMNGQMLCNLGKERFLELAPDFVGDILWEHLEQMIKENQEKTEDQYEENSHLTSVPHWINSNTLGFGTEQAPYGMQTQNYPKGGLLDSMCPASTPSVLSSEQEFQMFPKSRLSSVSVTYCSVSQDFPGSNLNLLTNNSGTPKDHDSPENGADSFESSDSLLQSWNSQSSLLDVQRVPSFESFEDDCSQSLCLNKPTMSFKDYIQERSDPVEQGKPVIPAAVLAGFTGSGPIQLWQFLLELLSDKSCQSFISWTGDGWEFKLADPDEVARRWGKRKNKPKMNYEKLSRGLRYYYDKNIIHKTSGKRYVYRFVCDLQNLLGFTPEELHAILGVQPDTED
Outline: as §1

SPDEF = biological target: T12, SPDEF (Homo sapiens, UniProt O95238 1-335)
T12 sequence: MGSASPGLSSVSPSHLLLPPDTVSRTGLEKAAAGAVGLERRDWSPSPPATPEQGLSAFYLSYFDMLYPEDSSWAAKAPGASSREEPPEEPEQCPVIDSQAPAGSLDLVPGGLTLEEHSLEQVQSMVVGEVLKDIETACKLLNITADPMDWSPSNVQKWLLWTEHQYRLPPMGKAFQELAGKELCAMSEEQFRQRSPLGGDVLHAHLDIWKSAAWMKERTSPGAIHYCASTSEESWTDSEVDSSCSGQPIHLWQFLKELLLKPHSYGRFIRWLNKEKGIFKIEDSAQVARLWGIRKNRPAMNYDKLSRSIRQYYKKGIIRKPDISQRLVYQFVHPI
Outline: as §1

ETV6 = ETV6 (Homo sapiens, UniProt P41212 1-452)
ETV6, sequence (P41212 whole entry): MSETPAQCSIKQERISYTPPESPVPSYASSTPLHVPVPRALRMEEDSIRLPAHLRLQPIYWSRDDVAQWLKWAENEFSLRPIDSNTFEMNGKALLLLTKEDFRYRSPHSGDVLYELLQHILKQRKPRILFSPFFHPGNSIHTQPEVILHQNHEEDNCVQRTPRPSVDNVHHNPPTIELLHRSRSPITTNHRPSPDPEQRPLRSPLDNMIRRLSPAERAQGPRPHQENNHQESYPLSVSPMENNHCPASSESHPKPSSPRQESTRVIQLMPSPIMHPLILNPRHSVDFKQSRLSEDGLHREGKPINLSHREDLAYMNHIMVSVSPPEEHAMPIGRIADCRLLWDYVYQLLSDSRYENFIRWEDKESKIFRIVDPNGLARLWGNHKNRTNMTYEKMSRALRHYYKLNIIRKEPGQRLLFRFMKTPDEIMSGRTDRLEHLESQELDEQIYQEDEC
Outline: as §1

Sequence: CATACG
- binding signal (FLI1): 1.05 fold enrichment (6-mer frequency, TF over GST control)
- binding signal (ELK1): 1.01 fold enrichment (6-mer frequency, TF over GST control)
- binding signal (GABPA): 1.03 fold enrichment (6-mer frequency, TF over GST control)
- binding signal (ERG): 1.06 fold enrichment (6-mer frequency, TF over GST control)
- binding signal (ELF1): 1.08 fold enrichment (6-mer frequency, TF over GST control)
- binding signal (EHF): 1.07 fold enrichment (6-mer frequency, TF over GST control)
- binding signal (SPI1): 1.06 fold enrichment (6-mer frequency, TF over GST control)
- binding signal (ELK3): 1.12 fold enrichment (6-mer frequency, TF over GST control)
- binding signal (FEV): 1.05 fold enrichment (6-mer frequency, TF over GST control)
- binding signal (ETV5): 1.08 fold enrichment (6-mer frequency, TF over GST control)
- binding signal (SPIC): 1.04 fold enrichment (6-mer frequency, TF over GST control)
- binding signal (ELF4): 1.03 fold enrichment (6-mer frequency, TF over GST control)
- binding signal (ETV1): 1.06 fold enrichment (6-mer frequency, TF over GST control)
- binding signal (ERF): 1.13 fold enrichment (6-mer frequency, TF over GST control)
- binding signal (ETV3L): 1.12 fold enrichment (6-mer frequency, TF over GST control)
- binding signal (ETS2): 1.01 fold enrichment (6-mer frequency, TF over GST control)
- binding signal (SPDEF): 1.1 fold enrichment (6-mer frequency, TF over GST control)
- binding signal (ETV6): 1.01 fold enrichment (6-mer frequency, TF over GST control)
